Source: PubChem BioAssay
“And” between values parts separate entries of the source, which are not always exact repeats. Identical values can stand only once. For part of these data: Results with a measured potency or affinity are listed apart. Some compounds were tested as several samples or in several runs, with calls that do not always agree. The source made the active and inactive calls. Unless noted, how the calls were made is not given here.

What was measured:
[1] = P. berghei load reduction in hepatocytes – cell-based, HepG2, luciferase luminescence, HepG2 viability, primary screen (AID 624349; in the data active means parasite load remaining mostly below about 12%, no sharp cut-off; inactive means mostly above about 10%;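 further: 100% = mean of DMSO negative control wells on the same plate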); details: P. berghei liver stage in HepG2, luciferase luminescence, concentration not given here; parasite load remaining: stronger effect = lower value; viability: measured here: HepG2 viability without parasites
[2] = signal quenchers or enhancers, Cy5 substrate/SSB – biochemical, NIH Clinical Collection, E. coli SSB, artefact control for HCV NS3 helicase inhibitor project (AID 743268); details: Cy5-oligo bound E. coli SSB, fluorescence interference
[3] = test system: Hepatitis C virus NS3 helicase; assay: blockers of NS3h binding to DNA – biochemical, fluorescence polarization, NIH Clinical Collection, primary screen (AID 743270); details: NS3 helicase binding to Cy5-dT15 DNA, stronger effect = higher value, concentration not given here
[4] = molecular target: Single-stranded DNA-binding protein (Escherichia coli (strain K12)) (UniProt P0AGE0); assay: SSB-ssDNA binding inhibitors – biochemical, fluorescence polarization, NIH Clinical Collection, counter-screen for HCV NS3 helicase inhibitor project (AID 743271; in the data active means inhibition above about 28%); details: E. coli SSB-DNA binding, stronger effect = higher value, concentration not given here
[5] = compounds distorting NS3 helicase fluorescence signal – biochemical, NIH Clinical Collection, artefact control for HCV NS3 helicase inhibitor project (AID 743272); details: fluorescence interference counterscreen, HCV NS3 helicase assay; stronger effect = lower value;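 further: HCV NS3 helicase with a Cy5 labelled single stranded DNA probe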
[6] = modulation of C. elegans fzo-1 (AID 1259413);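 further: fzo-1 mutant C. elegans worms in liquid wells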; details: C. elegans fzo-1 modulator screen, mean read-out; stronger effect = higher value
F380Y/beta1 = assay: BK channel mutant inhibitors and activators – cell-based, U2OS BacMam, thallium flux, beta subunits, selectivity assay, profiling panel (AID 1259406;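 active means thallium flux through the channel raised or lowered by more than 3 SD from vehicle-only wells, actives on both sides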;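 further: initial slope of Thallos dye fluorescence rise after thallium is added; log ratio against the mean of 0.3% DMSO vehicle wells on the same plate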); details: U2OS BacMam BK variants, at 30 µM
F380Y/beta4 = assay: as above; details: U2OS BacMam BK variants, at 30 µM
R275C/beta4 = assay: as above; details: U2OS BacMam BK variants, at 30 µM
R275C/Slo1WT/beta2 = assay: as above; details: U2OS BacMam BK variants, at 30 µM
[7] = galactose survival enhancers in mitochondrial complex I cybrids – cell-based, galactose medium, ATP luminescence, primary screen (AID 1645843;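 active means z-score of at least 1.8 in each of two replicates, scored against plate mean and spread of sample wells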;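 further: positive z means more ATP and so rescue of galactose-driven cybrid death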); details: complex I mutant cybrid cells, 72 h, stronger effect = higher value
[8] = blockers of polyQ-driven CASP3 activation – cell-based (AID 1583); details: polyglutamine-induced caspase-3 activation, cell assay; stronger effect = higher value;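 tested at 10 µM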
[9] = yeast 75Q aggregation reduction – 75Q-TubU reporter (AID 1593); details: Yeast 75Q polyglutamine aggregation reporter
[10] = restoration of touch response, mutant HTT neurons – whole organism, C. elegans mechanosensory neurons, N-terminal huntingtin (AID 1599); details: C. elegans polyQ-huntingtin mechanosensory neurons, stronger effect = higher value
[11] = blockers of cytochrome c efflux from mitochondria – biochemical, purified mitochondria (AID 1603); details: stronger effect = lower value;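 further: mouse liver mitochondria challenged with calcium chloride; signal normalized to the plate average as 100%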
[12] = polyglutamine aggregate formation blockers (AID 1604); details: polyglutamine-induced protein aggregation inhibition assay; stronger effect = higher value; tested at 2.5 µM
[13] = glutamate transport activators, MN-1 cells, MN-1 cell line (AID 1612); details: MN-1 motor neuron cells, stronger effect = higher value;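 further: tested at 1 µM final; 0% = mean of DMSO vehicle wells on each plate; positive means more glutamate uptake than control and negative means less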
[14] = 75Q-TubH aggregate inhibition, S. cerevisiae, yeast (AID 1616); details: S. cerevisiae 75Q-TubH polyglutamine aggregation suppression; stronger effect = higher value
[15] = compounds altering viability of human ES cells (AID 493140); details: human embryonic stem cell survival screen; stronger effect = higher value;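 further: cells exposed to compounds for four days before counting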

Row | Compound | parasite load remaining [1] | viability [1] | fluorescence ratio [2] | inhibition [3] | inhibition [4] | fluorescence ratio [5] | mean signal [6] | log fold change Tl+ flux (F380Y/beta1) | log fold change Tl+ flux (F380Y/beta4) | log fold change Tl+ flux (R275C/beta4) | log fold change Tl+ flux (R275C/Slo1WT/beta2) | z-score [7] | inhibition [8] | score [9] | rescue above control [10] | cytochrome c release ratio [11] | inhibition of aggregation [12] | glutamate uptake change [13] | aggregation suppression score [14] | survival [15]
1 | OCCN1C[C@H](O)[C@@H](O)[C@H](O)[C@H]1CO | 103% (inactive) | 80% | 1.05 (inactive) | -1.98% (inactive) | -4.72% (inactive) | 0.93 (inactive) | 232 (inactive) | -0.0621 (inactive) | -0.0159 (inactive) | -0.031 (inactive) | -0.0316 (inactive) | – | – | – | – | – | – | – | – | –
2 | CC[C@H](C)C(=O)O[C@H]1C[C@H](O)C=C2C=C[C@H](C)[C@H](CC[C@@H](O)C[C@@H](O)CC(=O)O)[C@H]21 | 98.4% (inactive) | 77.5% | 1.01 (inactive) | -3.56% (inactive) | -3.18% (inactive) | 1 (inactive) | 245 (inactive) | -0.03 (inactive) | 0.0119 (inactive) | -0.0312 (inactive) | -0.0454 (inactive) | 0.175 (inactive) | – | – | – | – | – | – | – | –
3 | CCCSc1ccc2nc(NC(=O)OC)[nH]c2c1 | – | – | 1.01 (inactive) | -2.27% (inactive) | -1.24% (inactive) | 1.01 (inactive) | 254 (inactive) | -0.0515 (inactive) | -0.0654 (inactive) | -0.0656 (inactive) | -0.017 (inactive) | 0.56 (inactive) and -0.955 (inactive) | 25.8% | 0.16 | -16.6 | 0.88 | 11.8% | 21.4% | 0.174 | 0.917 (inactive)
4 | O[C@@H](c1cc(C(F)(F)F)nc2c(C(F)(F)F)cccc12)[C@H]1CCCCN1 | -2.37% (inactive) | 0.505% | 1.04 (inactive) | -7.73% (inactive) | -2% (inactive) | 0.96 (inactive) | 213 (inactive) | 0.529 (active) | 0.648 (active) | 0.803 (active) | 0.107 (inactive) | -1.5 (inactive) | – | – | – | – | – | – | – | –
5 | Cc1cccc(Nc2ccccc2C(=O)O)c1C | – | – | 1 (inactive) | -5% (inactive) | 1.05% (inactive) | 0.91 (inactive) | 235 (inactive) | 0.147 (active) | 0.146 (active) | 0.0837 (inactive) | 0.00462 (inactive) | 0.385 (inactive) and 1.06 (inactive) | 14.9% | 0.19 | 14.6 | 1 | 32.9% | -12.3% | 0.495 | 12.2 (inactive)
6 | CCCCCCCCCCC[C@@H](C[C@@H]1OC(=O)[C@H]1CCCCCC)OC(=O)[C@H](CC(C)C)NC=O | 74.9% (inactive) | 74.1% | 1.04 (inactive) | -7.52% (inactive) | -0.1% (inactive) | 0.95 (inactive) | 258 (inactive) | 0.0468 (inactive) | 0.0138 (inactive) | -0.0426 (inactive) | -0.00736 (inactive) | 0.54 (inactive) | – | – | – | – | – | – | – | –
7 | CC(C)C1CCC(C(=O)N[C@H](Cc2ccccc2)C(=O)O)CC1 (stereo partly specified) | 83.5% (inactive) and 55.1% (inactive) | 68.8% and 167% | 1.01 (inactive) | -0.4% (inactive) | 2.98% (inactive) | 0.74 (active) | 221 (inactive) | 0.0965 (inactive) | 0.075 (inactive) | 0.0835 (active) | 0.0201 (inactive) | -0.11 (inactive) | – | – | – | – | – | – | – | –
8 | C[C@@H]1O[C@@H](OC[C@H]2O[C@@H](Oc3c(-c4ccc(O)c(O)c4)oc4cc(O)cc(O)c4c3=O)[C@H](O)[C@@H](O)[C@@H]2O)[C@H](O)[C@H](O)[C@H]1O | 117% (inactive) | 84.5% | 0.95 (inactive) | 5.94% (inactive) | 11.4% (inactive) | 1.02 (inactive) | 242 (inactive) | 0.04 (inactive) | -0.0248 (inactive) | -0.00112 (inactive) | 0.0255 (inactive) | – | 3.3% | 1.12 | 13.8 | 1.08 | 48.6% | 32.8% | 0.985 | –
9 | CN(C)c1ccc(O)c2c1C[C@H]1C[C@H]3[C@H](N(C)C)C(=O)C(C(N)=O)=C(O)[C@@]3(O)C(=O)C1=C2O | – | – | 0.97 (inactive) | -8.64% (inactive) | 0.29% (inactive) | 0.89 (inactive) | – | 0.00506 (inactive) | 0.0112 (inactive) | -0.0291 (inactive) | -0.0415 (inactive) | -1.26 (inactive) and 2.96 (active) | -8.86% | 0.98 | 0 | 0.25 | 88.9% | 5.89% | 0.425 | 9.58 (inactive)
10 | Cc1ccc(O)c([C@H](CCN(C(C)C)C(C)C)c2ccccc2)c1 | 63.7% (inactive) | 67.2% | 1 (inactive) | -4.36% (inactive) | 1.44% (inactive) | 0.97 (inactive) | 219 (inactive) | 0.0975 (active) | 0.136 (active) | 0.0668 (inactive) | 0.0213 (inactive) | – | – | – | – | – | – | – | – | –
